Among all 12,000 compounds or so, about 45 (0.4%) were called active. This is one part of a sample in which actives are shown more often than they occur. No stated cut-off is given here; in the data, active means inhibition mostly above about 83% (no sharp cut-off); inactive means mostly below about 52%.
What was measured:
[1] = BmaI1 acyl-homoserine lactone synthase inhibition – biochemical, fluorescence intensity, with counterscreen (AID 720554); conditions: BmaI1 enzyme assay, measured here: counterscreen fluorescence % control, concentration not given here
[2] = system: acyl-homoserine lactone synthase BmaI1 (Burkholderia mallei ATCC 23344); experiment: as above; conditions: BmaI1 enzyme assay, stronger effect = higher value, concentration not given here

## CC1(C)CC(NCc2cc(Cl)c3c(c2)OCCCO3)CC(C)(C)N1
[1]
  inhibition: 4.5%
[2]
  inhibition: 10% (inactive)

## CCN(CC)S(=O)(=O)c1ccc2c(c1)nc(CCC(=O)N1CCN(c3ccccc3)CC1)n2CC
[1]
  inhibition: 10.5%
[2]
  inhibition: 17% (inactive)

## Oc1ccc(/C=N/n2c(-c3ccco3)csc2=Nc2ccc(F)cc2F)c(O)c1
[1]
  inhibition: 19%
[2]
  inhibition: 34% (inactive)

## NC(=S)Cc1nc2ccccc2[nH]1
[1]
  inhibition: 27%
[2]
  inhibition: 98% (active)

## O=C1c2ccccc2S(=O)(=O)N1Cc1cc(=O)[nH]c(=O)[nH]1
[1]
  inhibition: -2.5%
[2]
  inhibition: -1% (inactive)

## O=C(OC(c1ccccc1)c1ccccc1)c1ccncc1
[1]
  inhibition: 14%
[2]
  inhibition: 14% (inactive)

## CC(=O)NCc1ccc(-c2csc(N)n2)o1
[1]
  inhibition: 17.5%
[2]
  inhibition: 92.5% (active)

## Cc1c(C(=O)O)sc2nc(CSc3nnc(-c4ccc(F)cc4)n3C)[nH]c(=O)c12
[1]
  inhibition: 2.5%
[2]
  inhibition: 3% (inactive)

## CCc1ccc(C2=Nn3c(nnc3-c3cccc(S(=O)(=O)N(CC)CC)c3)SC2)cc1
[1]
  inhibition: 3%
[2]
  inhibition: 21% (inactive)

## S=C(c1ccc(-c2ccccc2)o1)N1CCN(c2ccccc2)CC1
[1]
  inhibition: 13.5%
[2]
  inhibition: 97.5% (active)

## COc1ccc2c(CN3CC=C(c4ccccc4)CC3)cc(=O)oc2c1
[1]
  inhibition: 8%
[2]
  inhibition: 4.5% (inactive)

## NS(=O)(=O)c1cc(C(=O)O)cs1
[1]
  inhibition: -4.5%
[2]
  inhibition: 3% (inactive)

## Cc1ccc(-c2csc(NC(=O)C3(c4ccccc4)CC3)n2)s1
[1]
  inhibition: 20%
[2]
  inhibition: 20% (inactive)

## O=C(CCc1nc2ccccc2c(=O)[nH]1)Nc1ccccc1C(=O)NC1CC1
[1]
  inhibition: 5.5%
[2]
  inhibition: 13.5% (inactive)

## O=S1(=O)CCN2C=CSC2=N1
[1]
  inhibition: 11.5%
[2]
  inhibition: 17% (inactive)

## O=C(COC(=O)/C=C/c1ccco1)Nc1cccc(C(F)(F)F)c1
[1]
  inhibition: -1%
[2]
  inhibition: 0.5% (inactive)

## COc1ccc(Br)cc1CN(C)CN1C(=O)C2CC=CCC2C1=O (stereo not drawn)
[1]
  inhibition: 10.5%
[2]
  inhibition: 3.5% (inactive)

## COc1cc(OC)c(OC)cc1CNC(=O)CCc1c(C)noc1C
[1]
  inhibition: 0%
[2]
  inhibition: 11% (inactive)

## Cn1c(Cc2cccs2)nnc1SCC(=O)N1CCNC1=O
[1]
  inhibition: 2.5%
[2]
  inhibition: 15% (inactive)

## FC(F)Oc1ccc(NC(=S)NNc2ccc(Cl)nn2)cc1
[1]
  inhibition: 28%
[2]
  inhibition: 104% (active)

## Nc1ccc(S(=O)(=O)CCSS(=O)(=O)c2ccc(N)cc2)cc1
[1]
  inhibition: 0.5%
[2]
  inhibition: 88% (active)

## COc1ccc(Cc2nnc3n2N=C(c2ccc(CNC(C)=O)o2)CS3)cc1
[1]
  inhibition: 6%
[2]
  inhibition: 15.5% (inactive)

## Ic1ccc(-c2ncc3ccccn23)cc1
[1]
  inhibition: 11%
[2]
  inhibition: 17.5% (inactive)

## CC1(C)C(=O)Nc2ccccc2N1C(=O)CSc1ncnc2ccccc12
[1]
  inhibition: 10.5%
[2]
  inhibition: 18.5% (inactive)
